Out of some 63,000 compounds screened, about 1,100 (1.7%) were called active. No stated cut-off is given here; in the data, active means cytotoxicity above about 50%; inactive means the rest. For the sample, actives were picked, then their nearest neighbours and some compounds at random. Measured potencies and affinities stand elsewhere.
assay: HPDE-C7 pancreatic duct cell viability loss – fluorescence, HTS (AID 430); details: HPDE-C7 pancreatic duct cells viability, at 10 µM, active compounds read high;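 further: cells exposed to compound for 48 hours before viability readout; 0% = vehicle and 100% = reference cytotoxic drug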

Which cytotoxicity does the source give for `CCOc1ccc2nc(C(C)O)[nH]c2c1` (stereo not given) here?
Its cytotoxicity is -5.7% (inactive).

For `CCn1c2ccccc2c2nnc(SCCCn3c(=O)[nH]c4ccccc43)nc21`, which cytotoxicity is on record?
Its cytotoxicity is -2.7% (inactive).

For `c1ccc(-c2nc(-n3ccnc3)nc(-n3ccnc3)n2)cc1`, which cytotoxicity is on record?
Its cytotoxicity is 20.1% (inactive).

For `COc1ccc(N2CC(C(=O)NCCCN3CCOCC3)CC2=O)cc1` (stereo not given), which cytotoxicity is on record?
The cytotoxicity was 3.4% (inactive).

Which cytotoxicity does the source give for `O=C(c1cc(-c2ccc3c(c2)OCO3)on1)N1CCN(c2ccccc2)CC1` here?
The cytotoxicity was 20.6% (inactive).

Which cytotoxicity does the source give for `Nc1ccccc1-c1nnc(SCc2ccccc2F)[nH]c1=O` here?
Its cytotoxicity is 3.6% (inactive).

Which cytotoxicity does the source give for `CCOC(=O)CSC1=C(C#N)C(c2ccc(C)o2)CC(=O)N1` (stereo not given) here?
Its cytotoxicity is 68.5% (active).

For `[O-][n+]1onc2c1CCc1nnc(-c3ccccc3)cc1-2`, which cytotoxicity is on record?
The cytotoxicity was 5.5% (inactive).

With `CCCOc1ccc(C(=O)NCCC(=O)NCCCC(=O)OCC)cc1` as the molecule, how does the cytotoxicity read?
Its cytotoxicity is 1.7% (inactive).

With `C=C(c1ccc(O)cc1)c1ccc(O)cc1` as the molecule, how does the cytotoxicity read?
The cytotoxicity was -12.8% (inactive).

For `COc1cc2nc(-c3cccs3)oc(=O)c2cc1OC`, which cytotoxicity is on record?
The cytotoxicity was 16.9% (inactive).

For `NC1=NC2(CCC(c3ccccc3)CC2)n2c(nc3ccccc32)N1` (stereo not given), which cytotoxicity is on record?
The cytotoxicity was 77.1% (active).

With `O=C(NCCSCc1ccco1)Nc1ccc(Cl)cc1` as the molecule, how does the cytotoxicity read?
Its cytotoxicity is -8.4% (inactive).

Which cytotoxicity does the source give for `Cc1ccnc(SCC(=O)O)n1` here?
The cytotoxicity was -31.8% (inactive).

Which cytotoxicity does the source give for `CC1CCCCN1C(=O)CSc1nnc(-c2ccco2)n1CC1CCCO1` (stereo not given) here?
The cytotoxicity was 3.9% (inactive).

Which cytotoxicity does the source give for `CC1(C)CC(=O)C(C(C2=C(O)CC(C)(C)CC2=O)c2cccc(O)c2)C(=O)C1` (stereo not given) here?
The cytotoxicity was 10.5% (inactive).

With `CCN(CCNC(=O)c1cccc(N2CCCC2=O)c1)c1ccccc1` as the molecule, how does the cytotoxicity read?
Its cytotoxicity is -9.5% (inactive).

Which cytotoxicity does the source give for `COC(=O)C1=C(C)N(CC2CCCO2)C(=O)C1` (stereo not given) here?
The cytotoxicity was 6% (inactive).

With `CCCc1cc(C(=O)NC2CCCC2)no1` as the molecule, how does the cytotoxicity read?
The cytotoxicity was -4.5% (inactive).

Which cytotoxicity does the source give for `CC(=O)C1=C(C)N=c2s/c(=C/c3ccc4c(c3)OCO4)c(=O)n2C1c1ccc(N(C)C)cc1` (stereo not given) here?
The cytotoxicity was -3.5% (inactive).

For `CC(=O)OCCNc1cc(N2CCN(C)CC2)c2noc3c2c1C(=O)c1ccccc1-3`, which cytotoxicity is on record?
Its cytotoxicity is 7.3% (inactive).

With `c1ccc(-c2ccc(-c3ccccn3)nn2)nc1` as the molecule, how does the cytotoxicity read?
Its cytotoxicity is 0.9% (inactive).

With `Cc1nn(CC(O)Cn2c3c(c4ccccc42)CCN(C)C3=O)c(C)c1Br` (stereo not given) as the molecule, how does the cytotoxicity read?
The cytotoxicity was -4.2% (inactive).

Which cytotoxicity does the source give for `O=C(Nc1ccc(CN2CCOCC2)cc1)c1cc2ccccc2o1` here?
Its cytotoxicity is -0.1% (inactive).

With `COc1ccc(-n2nnnc2SCC(=O)c2cc3ccccc3o2)cc1` as the molecule, how does the cytotoxicity read?
Its cytotoxicity is -1.1% (inactive).

Which cytotoxicity does the source give for `Cc1ccc(S(=O)(=O)Cc2ccc(C(=O)N3CCN(c4cc(C)ccc4C)CC3)o2)cc1` here?
Its cytotoxicity is 17.5% (inactive).

For `CCOc1ccc(-c2nnn(CC(=O)Nc3cc(OC)cc(OC)c3)n2)cc1OCC`, which cytotoxicity is on record?
The cytotoxicity was 8% (inactive).

With `O=C(CCN1Cc2ccccc2C1)c1ccc2c(c1)OCCO2` as the molecule, how does the cytotoxicity read?
The cytotoxicity was -7.3% (inactive).

With `COC(=O)Cc1cc(=O)n2[nH]c(C)nc2n1` as the molecule, how does the cytotoxicity read?
Its cytotoxicity is -15.9% (inactive).

For `CCOC(=O)c1[nH]c(C)c(C(=O)N2CCc3ccccc32)c1C`, which cytotoxicity is on record?
Its cytotoxicity is 58.8% (active).

Which cytotoxicity does the source give for `O=C(NCCCN1CCCC1=O)NC12CC3CC(CC(C3)C1)C2` here?
The cytotoxicity was -16.8% (inactive).

With `CCOC(=O)C1=C(N)n2c(s/c(=C\c3cccnc3)c2=O)=C(C(=O)OC)C1c1cccnc1` (stereo not given) as the molecule, how does the cytotoxicity read?
The cytotoxicity was 10.6% (inactive).

For `Cn1c(O)c(C=NC(CC(N)=O)C(=O)O)c(=O)n(C)c1=O` (stereo not given), which cytotoxicity is on record?
The cytotoxicity was -3.1% (inactive).

Which cytotoxicity does the source give for `CCCSc1nnc(NC(=O)Nc2ccc(F)cc2)s1` here?
The cytotoxicity was 69.6% (active).

Which cytotoxicity does the source give for `O=C(Nc1ccc2c(c1)CCC2)c1cnn2c1NC(c1ccco1)CC2C(F)(F)F` (stereo not given) here?
The cytotoxicity was -4.4% (inactive).

For `Cc1nc(SCC(=O)Nc2c(C)n(C)n(-c3ccccc3)c2=O)n[nH]1`, which cytotoxicity is on record?
The cytotoxicity was -18.3% (inactive).

For `O=S(=O)(Nc1nc2ccccc2nc1NCc1ccco1)c1ccc(Cl)cc1`, which cytotoxicity is on record?
Its cytotoxicity is 18.1% (inactive).

With `CCC(=O)Nc1ccc(F)c(Cl)c1` as the molecule, how does the cytotoxicity read?
Its cytotoxicity is -11.3% (inactive).

For `O=C(CSc1nc(O)cc(=O)[nH]1)N1CCCc2ccccc21`, which cytotoxicity is on record?
The cytotoxicity was 2.5% (inactive).

With `Cc1cc(C(=O)Nc2c(F)cc(F)cc2Br)no1` as the molecule, how does the cytotoxicity read?
The cytotoxicity was 0.9% (inactive).

For `COc1ccc(/C(O)=C2/C(=O)C(=O)N(Cc3cccnc3)C2c2ccccn2)cc1` (stereo not given), which cytotoxicity is on record?
The cytotoxicity was -4.2% (inactive).

Which cytotoxicity does the source give for `Cc1cc(N2CCN(C/C=C/c3ccccc3)CC2)n2ncnc2n1` here?
The cytotoxicity was -6.5% (inactive).

With `N#Cc1nc(-c2ccc(OCc3ccccc3)cc2)oc1NCCN1CCOCC1` as the molecule, how does the cytotoxicity read?
Its cytotoxicity is -1% (inactive).

With `COc1ccc(C(c2nnnn2CCc2ccccc2)N2CCN(C3CCCC3)CC2)cc1` (stereo not given) as the molecule, how does the cytotoxicity read?
The cytotoxicity was -6.9% (inactive).

For `C=CCc1cc(C)ccc1OCC(O)CN1CCN(c2ccccc2)CC1` (stereo not given), which cytotoxicity is on record?
Its cytotoxicity is 22.9% (inactive).

With `CCCCOC(=O)C1Cc2ccccc2C(=O)O1` (stereo not given) as the molecule, how does the cytotoxicity read?
The cytotoxicity was -4.8% (inactive).

With `COc1cc2nc(SCC(=O)NCc3ccco3)n(Cc3ccc(Cl)cc3)c(=O)c2cc1OC` as the molecule, how does the cytotoxicity read?
The cytotoxicity was 50.9% (active).

With `CCOC(=O)c1sc(NC(C)=O)c(C(=O)OCC)c1C` as the molecule, how does the cytotoxicity read?
Its cytotoxicity is 4.3% (inactive).

Which cytotoxicity does the source give for `CN(C)CCNc1ncnc2c1cnn2-c1ccc(Cl)cc1` here?
The cytotoxicity was 19.4% (inactive).

For `COc1cccc(C=NCCNC(=O)c2nonc2N)c1O`, which cytotoxicity is on record?
Its cytotoxicity is 9.3% (inactive).

Which cytotoxicity does the source give for `CCOCCOC(=O)COc1ccc(N2C(=O)c3ccccc3C2=O)cc1` here?
The cytotoxicity was -18.5% (inactive).

With `COC(=O)c1ccc(Cl)c(NS(=O)(=O)c2ccc3c(c2)OCCO3)c1` as the molecule, how does the cytotoxicity read?
Its cytotoxicity is 55.7% (active).

With `O=C(CN1C(=O)C2C3C=CC(C3)C2C1=O)NCCN1CCCc2ccccc21` (stereo not given) as the molecule, how does the cytotoxicity read?
Its cytotoxicity is -7.4% (inactive).

With `CCCSc1nnc(NC(=O)c2sc3nc(-c4cccs4)ccc3c2N)s1` as the molecule, how does the cytotoxicity read?
The cytotoxicity was 41.2% (inactive).

With `COc1ccc(NC(=O)CN(C)S(=O)(=O)c2cccc3cccnc23)cc1` as the molecule, how does the cytotoxicity read?
Its cytotoxicity is -4.1% (inactive).

Which cytotoxicity does the source give for `COc1ccccc1OCCCCNCCO` here?
Its cytotoxicity is -0.7% (inactive).

Which cytotoxicity does the source give for `CC(C(=O)N1CCN(c2ccccc2)CC1)N1C(=O)C2CC=CCC2C1=O` (stereo not given) here?
Its cytotoxicity is -2.6% (inactive).

Which cytotoxicity does the source give for `CC(=O)/C=C(/C)NC(Cc1c[nH]c2ccccc12)C(=O)O` (stereo not given) here?
The cytotoxicity was 2.1% (inactive).

Which cytotoxicity does the source give for `CN(C)C=Nc1ncc2c([nH]c3ccccc32)c1C#N` here?
Its cytotoxicity is 15.4% (inactive).

For `COCc1nnc(NC(=O)c2ccc(S(=O)(=O)N(C)C3CCCCC3)cc2)o1`, which cytotoxicity is on record?
Its cytotoxicity is 47.9% (inactive).

Which cytotoxicity does the source give for `CCCCOc1ccc(S(=O)(=O)Nc2cc(OC)ccc2OC)cc1` here?
The cytotoxicity was 31.3% (inactive).

For `Cn1c(=O)c2c(nc(SCC(=O)N3CCCc4ccccc43)n2C)n(C)c1=O`, which cytotoxicity is on record?
The cytotoxicity was -17.3% (inactive).

For `CCC(NC(=O)Nc1nccs1)(C(F)(F)F)C(F)(F)F`, which cytotoxicity is on record?
The cytotoxicity was -7% (inactive).

With `CCc1ccc(-c2nc(CN3CCC(C(=O)N4CCN(c5ccccc5)CC4)CC3)c(C)o2)cc1` as the molecule, how does the cytotoxicity read?
The cytotoxicity was 66% (active).

Which cytotoxicity does the source give for `CC1CCN(S(=O)(=O)c2ccc3[nH]c(=O)c(=O)[nH]c3c2)CC1` here?
Its cytotoxicity is -9% (inactive).

Reference: PubChem BioAssay AID430 (Sanford-Burnham Center for Chemical Genomics, 2006)
